# Screens (PubChem BioAssay)
# Shown are actives, neighbours in structure and some others; about 3.8% of the full set was active somewhere.
# HepG2 tox-1: HepG2 cytotoxicity, counter-screen for TGF-b inhibitors; HepG2 CAGA-GFP viability, ATP luminescence, 18 h; Potency, µM (doses to about 46.1 µM), without a hit: at the top dose activity change, negative = cytotoxicity, most hits filed as cytotoxic; 0.76% of 410,000 active
#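 HepG2 CAGA-GFP cells (1000/well, DMEM with 1% FBS) received compound, then TGF-beta at 500 pg/mL final, and were incubated 18 hours at 37 degrees C. Viability was read by CellTiter-Glo luminescence. Media-only wells were set as complete cell-killing and DMSO as no toxicity.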
# ATXN viability: reduces viability in counter-screen for ATXN expression inhibitors; 0.49% of 400,000 active; S2 cells (HEK-293 line with an ATXN2-luciferase reporter) viability, CellTiter-Fluor protease fluorescence, 24 h; Potency, µM (highest dose often 56.7 µM), actives largely listed as cytotoxic; also: nearly all actives have a fitted effect of over 40% in size
# ATXN2 expr inh: inhibitors of ATXN2 expression | AID 1745845 | 0.72% of 360,000 active | Potency, µM (doses to about 57 µM), for the others: top-dose activity change, negative = inhibition, usual class: inhibitors | HEK-293 ATXN2-luciferase reporter, luminescence, 24 h; also: % is scaled to controls: 0 for no effect and ±100 for the full control effect; nearly all actives have a fitted effect of over 55% in size
#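 qHTS (up to 57 uM final) was run with 24 h compound exposure of reporter cells at 37 °C. Each well was multiplexed: SteadyGlo luminescence measured ATXN2-luciferase expression after a fluorogenic Gly-Phe-AFC viability readout (25 uM final).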
# TGFb inhibitor: blocks TGF-b signaling; HepG2 CAGA-GFP TGF-b/SMAD3 reporter, GFP fluorescence, 18 h; TGF-beta stimulated, 500 pg/mL final; Potency, µM (top dose mostly 46.1 µM), for the others: at the top dose activity, negative = inhibition, usual class: inhibitors; 1.2% of 410,000 active; also: % is scaled to controls: 0 for no effect and ±100 for the full control effect; nearly all actives have a fitted effect of over 65% in size
#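 Inhibition of TGF-beta-driven CAGA-GFP reporter expression in HEPG2 cells is measured by cellular GFP fluorescence after 18 h stimulation with 500 pg/mL recombinant TGF-beta in 1% FBS medium at 37 degrees C.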
# HT1080 IDH1KD tx: HT-1080 IDH1 knockdown cell toxicity (counter line); HT-1080 IDH1 knockdown viability, ATP luminescence, 48 h; Potency, µM (doses to about 46.1 µM), inactives show at the top dose activity, negative = toxicity, usual class: cytotoxic; 2% of 360,000 active;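 also: 0% = DMSO wells and -100% = cell-free medium wells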
#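 Cytotoxicity counter-line: IDH1KD HT-1080, 48 h, CellTiter-Glo. Curves classed by r2, magnitude and activity.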
# HT1080NT lethal: kills 2HG-producing HT-1080-NT fibrosarcoma cells; HT-1080-NT fibrosarcoma viability, CellTiter-Glo ATP luminescence, 48 h; Potency, µM (titrated, usually from 46.1 µM), inactives show at the top dose activity, negative = less viability, hits mostly cytotoxic; 1.6% of 360,000 active;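 also: NT is the 2HG producing partner of a matched IDH1 knockdown line; 0% = DMSO-treated cells and -100% = media-only wells without cells; nearly all actives have a fitted effect of over 55% in size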
#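 A 48-hour cytotoxicity screen used HT-1080-NT cells plated 2 hours before compound delivery. ATP-based CellTiter-Glo luminescence measured viability, normalized to DMSO and no-cell controls.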
# TGFb confirm: confirmation of TGF-b signaling inhibitors in HepG2 reporter cells | shares compounds with TGFb inhibitor | HepG2 CAGA-GFP TGF-b reporter, GFP fluorescence, 18 h; cells stimulated with TGF-beta, 500 pg/mL | Potency, µM (series often up to 46.1 µM), for inactives: at the highest dose activity, negative = inhibition, hits mostly inhibitors | 63% of 1,600 active; also: % is scaled to controls: 0 for no effect and ±100 for the full control effect; nearly all actives have a fitted effect of over 65% in size
# HepG2 tox-2: counter-screen for TGF-b inhibitors: cytotoxicity in HepG2 cells | HepG2 CAGA-GFP viability, ATP luminescence, 18 h; cells stimulated with TGF-beta, 500 pg/mL | Potency, µM (top dose mostly 46.1 µM), for inactives: at the top dose activity, negative = cytotoxicity, usual class: inhibitors | shares compounds with TGFb inhibitor | 27% of 1,600 active; also: % is scaled to controls: 0 for no effect and ±100 for the full control effect; nearly all actives have a fitted effect of over 70% in size
# CCL64 TGFb inh: orthogonal confirmation of TGF-b inhibitors in CCL64 cells. shares compounds with TGFb inhibitor. 41% of 1,600 active. CCL64 CAGA-GFP reporter, TGF-b stimulated, GFP fluorescence, 18 h. Potency, µM (series often up to 46.1 µM), inactives show at the highest dose activity, negative = inhibition, usual class: inhibitors; also: nearly all actives have a fitted effect of over 65% in size
# COP TGFb inh: blocks TGF-b signaling in HepG2 COP reporter. shares compounds with TGFb inhibitor. HepG2 COP-GFP TGF-b reporter, GFP fluorescence, 18 h; cells stimulated by added recombinant TGF-beta. Potency, µM (top dose mostly 46.1 µM), inactives show top-dose activity, negative = inhibition, hits mostly inhibitors. 3% of 1,600 active; also: nearly all actives have a fitted effect of over 70% in size
# Numbers without * were called inactive; i = inactive; ? = inconclusive; . = no result shown; [ ] = dose if it differs, or a comment. Calls follow the shape of the dose curve; as a rule, active = well fitted curve in the direction sought with a large enough effect; inconclusive = small, poorly fitted or top-dose-only effect, or another doubt; inactive = no such curve, though single readings can be large; an effect the other way counts as inactive or inconclusive. Potency is read from the fitted curve at half-maximal effect.
SMILES,HepG2 tox-1,ATXN viability,ATXN2 expr inh,TGFb inhibitor,HT1080 IDH1KD tx,HT1080NT lethal,TGFb confirm,HepG2 tox-2,CCL64 TGFb inh,COP TGFb inh
Cc1nc(N=C(N)N)nc2ccccc12,-0.9%,i,?,12.6µM*,?,-3.9%,16.4µM*,?,-1.2%,21.0%
O=C(Oc1c(CN2CCOCC2)cc(Cl)c2cccnc12)c1cccs1,-62.1%,?,?,7.08µM*,3.66µM*,2.91µM*,?,?,16.4µM*,14.4%
O=C(NC[C@@H]1CC[C@@H](Cc2ccc(-c3ccccc3)cc2)O1)Nc1ccc(Br)cc1,-21.6%,?,?,11.2µM*,-2.3%,?,20.6µM*,-16.1%,-6.6%,-19.7%
Cc1cn([C@@H]2O[C@H](CO)[C@@H](O)[C@H]2F)c(=O)[nH]c1=O,.,i,8.5%,.,.,.,.,.,.,.
Cc1ccc(NC(=O)c2cc(S(=O)(=O)N(C)C)ccc2N2CCCC2)cc1F,-1.4%,i,-0.2%,10µM*,-25.6%,-13.7%,13µM*,-15.0%,18.4µM*,-10.6%
Cc1ccc(-c2nc(CCNC(=O)c3ccco3)cs2)cc1,0.5%,i,-0.8%,-16.5%,-0.1%,6.8%,.,.,.,.
CCOC(=O)N=Nc1c2ccccc2c2nc3no[nH]c3nc12,0.794µM*,.,?,0.708µM*,1.03µM*,1.16µM*,0.651µM*,0.731µM*,1.3µM*,0.731µM*
CN(C(=O)C=Cc1ccccc1)c1ccccc1,-9.0%,i,32.0%,-3.5%,8.8%,4.2%,.,.,.,.
O=C(NCc1ccncc1)c1ccc2nc(Cc3ccccc3F)oc2c1,1.7%,i,-4.3%,?,-22.4%,-16.4%,?,-14.5%,15.6%,-17.6%
CCCc1nnc(NC(=O)C(CC)OC(=O)c2cc(C)nc3ccccc23)s1 (stereo not given),5.2%,i,4.6%,?,2.0%,-0.6%,?,1.4%,7.8%,4.6%
O=C(Nc1cccc(NC(=O)c2ccccc2Cl)c1)c1ccc([N+](=O)[O-])o1,-89.3%,?,?,3.55µM*,9.2µM*,?,1.3µM*,6.51µM*,8.2µM*,?
CCn1cc(S(=O)(=O)c2ccc(OC)cc2)c(=O)c2cc(F)c(N3CCC(C)CC3)cc21,-17.7%,.,.,?,.,.,.,.,.,.
